The target of assay [1] is Mitogen-activated protein kinase kinase kinase kinase 4 (Homo sapiens) (UniProt O95819). The settings on record: at 1 µM.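 Also: reported figure is an averaged inhibition value.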
For assay [2], the target named is Dual specificity mitogen-activated protein kinase kinase 1 (Homo sapiens) (UniProt Q02750). The settings on record: at 0.1 µM.
Assay [3] shares this target. The settings on record: at 1 µM.
Assay [4] concerns the target Misshapen-like kinase 1 (Homo sapiens) (UniProt Q8N4C8). The settings on record: at 0.1 µM.
The target is the same in assay [5]. The settings on record: at 1 µM.
Assay [6] addresses T1, Serine/threonine-protein kinase 4 (Homo sapiens) (UniProt Q13043).
T1 sequence (whole entry): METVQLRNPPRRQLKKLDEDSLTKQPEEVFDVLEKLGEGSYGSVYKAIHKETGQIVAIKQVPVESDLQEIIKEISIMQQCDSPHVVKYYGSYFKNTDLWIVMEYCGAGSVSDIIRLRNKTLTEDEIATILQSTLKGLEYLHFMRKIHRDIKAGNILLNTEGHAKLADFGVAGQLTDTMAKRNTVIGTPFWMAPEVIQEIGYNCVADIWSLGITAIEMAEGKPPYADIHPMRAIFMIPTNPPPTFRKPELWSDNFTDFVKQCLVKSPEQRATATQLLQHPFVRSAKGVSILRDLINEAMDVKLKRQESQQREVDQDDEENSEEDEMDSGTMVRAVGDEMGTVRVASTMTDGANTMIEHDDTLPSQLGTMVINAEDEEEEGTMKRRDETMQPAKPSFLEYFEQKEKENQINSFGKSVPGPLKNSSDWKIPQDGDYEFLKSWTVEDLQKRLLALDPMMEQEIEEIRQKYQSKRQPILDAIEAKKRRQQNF
The settings on record: at 0.1 µM.

The target in assay [7] is T1, Serine/threonine-protein kinase 4 (Homo sapiens). The settings on record: at 1 µM.
Assay [8] deals with T2, Serine/threonine-protein kinase 3 (Homo sapiens) (UniProt Q13188).
T2 sequence (whole entry): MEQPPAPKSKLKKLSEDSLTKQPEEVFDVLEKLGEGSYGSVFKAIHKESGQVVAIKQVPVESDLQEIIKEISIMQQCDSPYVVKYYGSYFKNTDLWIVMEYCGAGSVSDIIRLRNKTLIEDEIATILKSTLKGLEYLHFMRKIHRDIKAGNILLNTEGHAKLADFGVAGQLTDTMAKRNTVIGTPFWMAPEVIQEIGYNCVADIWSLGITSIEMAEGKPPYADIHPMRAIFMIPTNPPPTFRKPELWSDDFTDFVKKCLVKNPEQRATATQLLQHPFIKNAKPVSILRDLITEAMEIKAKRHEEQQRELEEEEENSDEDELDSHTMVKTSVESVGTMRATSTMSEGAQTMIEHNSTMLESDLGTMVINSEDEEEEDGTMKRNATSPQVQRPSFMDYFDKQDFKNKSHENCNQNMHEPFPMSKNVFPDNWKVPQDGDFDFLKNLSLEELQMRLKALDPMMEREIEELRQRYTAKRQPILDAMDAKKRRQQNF
The settings on record: at 0.1 µM.

The target of assay [9] is T2, Serine/threonine-protein kinase 3 (Homo sapiens). The settings on record: at 1 µM.
Assay [10] has as its target Serine/threonine-protein kinase 26 (Homo sapiens) (UniProt Q9P289). The settings on record: at 0.1 µM.
Assay [11] has the same target. The settings on record: at 1 µM.
The target in assay [12] is Serine/threonine-protein kinase PAK 1 (Homo sapiens) (UniProt Q13153). The settings on record: at 0.1 µM.
The target is the same in assay [13]. The settings on record: at 1 µM.
In assay [14] the target is Serine/threonine-protein kinase PAK 2 (Homo sapiens) (UniProt Q13177). The settings on record: at 0.1 µM.
The target is the same in assay [15]. The settings on record: at 1 µM.
The target of assay [16] is Serine/threonine-protein kinase PAK 3 (Homo sapiens) (UniProt O75914). The settings on record: at 0.1 µM.
Serine/threonine-protein kinase PAK 3 (Homo sapiens), sequence (O75914 whole entry, looked up): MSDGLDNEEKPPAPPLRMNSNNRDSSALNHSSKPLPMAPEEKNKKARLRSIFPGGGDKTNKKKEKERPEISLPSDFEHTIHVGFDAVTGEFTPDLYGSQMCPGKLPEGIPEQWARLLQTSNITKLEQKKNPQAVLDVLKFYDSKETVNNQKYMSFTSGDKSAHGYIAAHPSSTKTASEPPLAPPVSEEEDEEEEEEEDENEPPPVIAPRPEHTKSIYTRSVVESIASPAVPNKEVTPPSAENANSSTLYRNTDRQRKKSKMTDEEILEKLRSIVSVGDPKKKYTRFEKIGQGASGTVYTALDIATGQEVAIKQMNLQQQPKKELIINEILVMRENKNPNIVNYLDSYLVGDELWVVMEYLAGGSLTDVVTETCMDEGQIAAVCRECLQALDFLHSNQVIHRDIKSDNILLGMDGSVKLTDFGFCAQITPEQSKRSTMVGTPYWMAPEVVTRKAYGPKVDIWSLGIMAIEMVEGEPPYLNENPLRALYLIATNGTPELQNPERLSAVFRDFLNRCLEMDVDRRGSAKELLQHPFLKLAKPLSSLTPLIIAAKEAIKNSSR
The target is the same in assay [17]. The settings on record: at 1 µM.
Assay [18] concerns the target Serine/threonine-protein kinase PAK 5 (Homo sapiens) (UniProt Q9P286). The settings on record: at 0.1 µM.
For assay [19] the target is unchanged. The settings on record: at 1 µM.
Assay [20] concerns the target Serine/threonine-protein kinase PAK 6 (Homo sapiens) (UniProt Q9NQU5). The settings on record: at 0.1 µM.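 Also: mean PAK6 inhibition reported from the GSK PKIS screen.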

Consider 7 molecules from ChEMBL document CHEMBL1961873, “Compounds: GSK PKIS; Assays: Nanosyn kinase panel” (2012).

By inhibition is commonly meant the change of the read-out against control, counted positive when it falls.

Serine/threonine-protein kinase PAK 5 (Homo sapiens), sequence (Q9P286 whole entry, looked up): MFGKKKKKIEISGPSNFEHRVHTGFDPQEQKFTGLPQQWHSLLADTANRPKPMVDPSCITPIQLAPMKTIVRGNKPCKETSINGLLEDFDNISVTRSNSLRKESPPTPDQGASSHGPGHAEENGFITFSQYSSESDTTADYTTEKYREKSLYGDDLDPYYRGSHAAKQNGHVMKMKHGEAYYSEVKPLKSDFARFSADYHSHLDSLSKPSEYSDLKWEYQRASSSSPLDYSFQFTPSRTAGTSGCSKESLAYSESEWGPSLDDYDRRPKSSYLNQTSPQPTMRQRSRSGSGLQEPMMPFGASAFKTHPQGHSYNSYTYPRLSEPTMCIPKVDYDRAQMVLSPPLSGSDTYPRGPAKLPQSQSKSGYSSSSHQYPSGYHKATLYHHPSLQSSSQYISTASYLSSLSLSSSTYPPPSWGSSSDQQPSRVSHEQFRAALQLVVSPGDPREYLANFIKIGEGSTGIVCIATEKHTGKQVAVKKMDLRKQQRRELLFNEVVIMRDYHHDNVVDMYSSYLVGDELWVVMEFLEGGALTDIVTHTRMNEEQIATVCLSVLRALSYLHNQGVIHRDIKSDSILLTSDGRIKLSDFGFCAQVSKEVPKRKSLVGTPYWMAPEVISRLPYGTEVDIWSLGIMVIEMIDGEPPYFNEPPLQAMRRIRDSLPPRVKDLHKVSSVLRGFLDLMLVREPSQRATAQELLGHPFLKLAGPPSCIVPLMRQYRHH
Serine/threonine-protein kinase 26 (Homo sapiens), sequence (Q9P289 2-416 limits assumed): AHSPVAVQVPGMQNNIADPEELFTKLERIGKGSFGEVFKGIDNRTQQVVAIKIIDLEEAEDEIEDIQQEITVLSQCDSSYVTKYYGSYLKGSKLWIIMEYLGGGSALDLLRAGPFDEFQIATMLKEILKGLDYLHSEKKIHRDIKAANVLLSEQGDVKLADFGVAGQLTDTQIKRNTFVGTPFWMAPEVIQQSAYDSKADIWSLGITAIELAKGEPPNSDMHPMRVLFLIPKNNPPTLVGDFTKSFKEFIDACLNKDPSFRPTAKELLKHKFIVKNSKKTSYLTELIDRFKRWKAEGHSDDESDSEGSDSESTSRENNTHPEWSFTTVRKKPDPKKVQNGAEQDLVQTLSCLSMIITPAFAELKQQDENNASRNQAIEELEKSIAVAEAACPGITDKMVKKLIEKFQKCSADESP
Dual specificity mitogen-activated protein kinase kinase 1 (Homo sapiens), sequence (Q02750 whole entry): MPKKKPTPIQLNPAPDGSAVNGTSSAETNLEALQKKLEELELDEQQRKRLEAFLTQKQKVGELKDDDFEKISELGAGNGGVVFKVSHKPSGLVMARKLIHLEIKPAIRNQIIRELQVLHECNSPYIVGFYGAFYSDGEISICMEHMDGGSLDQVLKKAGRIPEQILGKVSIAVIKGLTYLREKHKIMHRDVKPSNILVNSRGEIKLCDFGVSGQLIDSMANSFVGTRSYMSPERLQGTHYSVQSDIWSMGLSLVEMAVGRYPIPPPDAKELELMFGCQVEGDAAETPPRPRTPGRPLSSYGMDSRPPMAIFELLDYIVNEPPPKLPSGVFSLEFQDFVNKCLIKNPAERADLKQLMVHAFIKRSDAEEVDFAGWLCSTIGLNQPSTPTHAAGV
Misshapen-like kinase 1 (Homo sapiens), sequence (Q8N4C8 whole entry, looked up): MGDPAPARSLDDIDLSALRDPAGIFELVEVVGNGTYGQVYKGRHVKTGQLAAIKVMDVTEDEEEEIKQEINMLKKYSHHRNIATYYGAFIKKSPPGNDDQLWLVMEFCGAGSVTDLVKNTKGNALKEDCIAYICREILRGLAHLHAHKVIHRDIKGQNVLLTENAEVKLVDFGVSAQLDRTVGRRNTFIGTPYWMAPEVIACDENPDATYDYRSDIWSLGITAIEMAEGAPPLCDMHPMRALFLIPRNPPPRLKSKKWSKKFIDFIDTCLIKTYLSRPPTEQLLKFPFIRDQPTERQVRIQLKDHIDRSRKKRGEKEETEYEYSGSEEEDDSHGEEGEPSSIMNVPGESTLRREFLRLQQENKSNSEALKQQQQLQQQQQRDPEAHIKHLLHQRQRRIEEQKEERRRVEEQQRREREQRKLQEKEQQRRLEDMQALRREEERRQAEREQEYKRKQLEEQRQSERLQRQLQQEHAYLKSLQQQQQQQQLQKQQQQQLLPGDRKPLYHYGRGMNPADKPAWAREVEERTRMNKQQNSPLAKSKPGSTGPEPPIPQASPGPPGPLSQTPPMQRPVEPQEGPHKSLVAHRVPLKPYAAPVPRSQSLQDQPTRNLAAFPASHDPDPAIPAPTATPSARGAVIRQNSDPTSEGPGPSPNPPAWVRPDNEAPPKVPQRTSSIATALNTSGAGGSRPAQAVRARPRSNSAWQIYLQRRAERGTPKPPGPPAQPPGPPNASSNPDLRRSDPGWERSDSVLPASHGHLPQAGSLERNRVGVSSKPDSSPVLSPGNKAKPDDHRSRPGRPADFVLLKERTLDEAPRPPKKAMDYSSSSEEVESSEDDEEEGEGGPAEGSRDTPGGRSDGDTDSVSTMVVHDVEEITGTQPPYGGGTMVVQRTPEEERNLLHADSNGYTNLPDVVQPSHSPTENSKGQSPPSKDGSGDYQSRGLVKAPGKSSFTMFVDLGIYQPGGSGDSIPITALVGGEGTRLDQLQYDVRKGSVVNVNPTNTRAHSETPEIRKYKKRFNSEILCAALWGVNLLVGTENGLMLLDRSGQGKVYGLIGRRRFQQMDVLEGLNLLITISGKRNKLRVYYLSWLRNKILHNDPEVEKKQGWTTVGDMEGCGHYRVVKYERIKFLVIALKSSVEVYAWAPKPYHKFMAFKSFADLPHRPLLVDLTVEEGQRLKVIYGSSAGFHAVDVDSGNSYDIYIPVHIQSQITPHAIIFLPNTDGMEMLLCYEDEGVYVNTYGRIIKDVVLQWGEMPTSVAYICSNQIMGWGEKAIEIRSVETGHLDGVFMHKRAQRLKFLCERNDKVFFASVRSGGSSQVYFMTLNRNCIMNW
Mitogen-activated protein kinase kinase kinase kinase 4 (Homo sapiens), sequence (O95819 2-1239 limits assumed): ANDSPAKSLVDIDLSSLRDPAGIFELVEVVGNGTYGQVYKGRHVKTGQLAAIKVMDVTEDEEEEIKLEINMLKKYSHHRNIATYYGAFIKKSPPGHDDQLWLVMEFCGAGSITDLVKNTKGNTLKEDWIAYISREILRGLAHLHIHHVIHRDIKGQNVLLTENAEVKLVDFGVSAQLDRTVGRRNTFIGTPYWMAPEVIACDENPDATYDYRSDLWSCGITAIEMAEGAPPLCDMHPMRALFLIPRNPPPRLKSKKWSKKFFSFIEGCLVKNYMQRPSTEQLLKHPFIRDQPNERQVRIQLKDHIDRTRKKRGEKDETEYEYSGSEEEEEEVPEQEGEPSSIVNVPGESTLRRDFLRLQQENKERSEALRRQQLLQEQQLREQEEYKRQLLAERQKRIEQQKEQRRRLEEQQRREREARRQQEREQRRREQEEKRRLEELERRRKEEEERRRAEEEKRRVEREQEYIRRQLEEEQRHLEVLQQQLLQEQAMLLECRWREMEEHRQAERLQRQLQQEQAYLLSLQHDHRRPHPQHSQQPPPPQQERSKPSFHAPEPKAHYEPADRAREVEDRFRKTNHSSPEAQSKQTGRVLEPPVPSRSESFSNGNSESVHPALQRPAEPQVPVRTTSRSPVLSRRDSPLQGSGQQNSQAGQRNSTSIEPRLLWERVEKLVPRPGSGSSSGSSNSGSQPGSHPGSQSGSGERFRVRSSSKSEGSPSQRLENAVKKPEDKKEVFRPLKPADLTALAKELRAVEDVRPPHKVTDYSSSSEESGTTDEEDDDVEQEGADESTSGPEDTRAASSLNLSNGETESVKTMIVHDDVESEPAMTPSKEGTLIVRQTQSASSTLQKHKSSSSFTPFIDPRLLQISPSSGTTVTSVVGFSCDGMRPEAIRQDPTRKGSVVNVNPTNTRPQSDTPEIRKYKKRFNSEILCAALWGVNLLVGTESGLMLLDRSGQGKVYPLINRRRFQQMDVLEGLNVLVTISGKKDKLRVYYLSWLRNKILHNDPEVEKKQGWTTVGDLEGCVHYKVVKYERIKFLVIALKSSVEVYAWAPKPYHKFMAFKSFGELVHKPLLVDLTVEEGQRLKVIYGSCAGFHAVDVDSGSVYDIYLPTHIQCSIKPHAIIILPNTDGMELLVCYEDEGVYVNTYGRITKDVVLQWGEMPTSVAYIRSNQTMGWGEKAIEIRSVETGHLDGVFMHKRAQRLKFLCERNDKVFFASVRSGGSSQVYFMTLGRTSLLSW

Take `COc1cc2ncn(-c3cc(OCc4ccccc4C(F)(F)F)c(C(=O)N(C)C)s3)c2cc1OC`: the inhibition is 2.4% in assay [1]; 0.8% in assay [2]; 1.58% in [3]; 1.7% in assay [4]; 2.67% in assay [5]; -0.01% in assay [6]. In addition, the inhibition is 3.43% in assay [7]; 1.15% in assay [8]; 4.03% in assay [9]; 0% in assay [10]; 3.36% in assay [11]; -0.17% in assay [12]. Further, the inhibition in assay [13] is -2.04%; in assay [14] it was -1.09%; in assay [15] it was -0.86%; in assay [16], -0.48%; in assay [17], -0.61%; in [18], -6.21%. Further, the inhibition is 0.3% in assay [19] and -7.29% in [20].
For the molecule `CCNC(=O)O[C@H]1CN[C@H](C#Cc2cc3ncnc(Nc4ccc(OCc5cccc(F)c5)c(Cl)c4)c3s2)C1`, the inhibition was 5.98% in assay [1]; 2.35% in assay [2]; 1.8% in assay [3]; 4.31% in assay [4]; 5.58% in [5]; 5.6% in [6]. Further, the inhibition in assay [7] was 5.6%; in assay [8], 6.17%; in assay [9], 5.21%; in assay [10], -1.55%; in assay [11], -0.79%; in assay [12], 1.87%. The inhibition in assay [13] amounted to 8.64%; in assay [14] it was 1.21%; in assay [15] it was 1.91%; in [16] it was 3.71%; in assay [17], 3.15%; in assay [18] it was 5.88%. The figures for the inhibition in assay [19] and in [20] were 2.54% and 8.13%, respectively.
For `NS(=O)(=O)c1ccc(Nc2ncc(-c3ccccc3)o2)cc1`, the inhibition turned out to be 58.6% in assay [1]; 2.3% in assay [2]; 2.12% in assay [3]; 8.89% in assay [4]; 41.9% in [5]; 6.4% in assay [6]. For the same molecule, the inhibition in assay [7] was 10.2%; in [8] it was 7.3%; in assay [9], 8.38%; in assay [10] it was -1.93%; in assay [11] it was -2.5%; in assay [12], 4.04%. Moreover, the inhibition in [13] was found to be 7.88%; in assay [14], 2.52%; in assay [15], 1.78%; in [16], 4.23%; in assay [17] it was 5.19%; in [18], 8.88%. In addition, the inhibition in assay [19] was 9.45%; in [20], -1.35%.
Consider `Cc1cccc(Nc2ncc(-c3ccccc3)o2)c1`, for which the inhibition in assay [1] was found to be 14.1%; in assay [2], 2.53%; in [3], 2.53%; in [4], 2.9%; in assay [5], 10.2%; in [6], 1.44%. For the same molecule, the inhibition in [7] is 4.08%; in assay [8], 1.8%; in [9], 4.97%; in assay [10], 0.69%; in assay [11], 1.87%; in assay [12], -2.05%. In addition, the inhibition in [13] was found to be 3.35%; in [14], 0.94%; in assay [15], 2.06%; in [16], 2.83%; in assay [17], 5.76%; in assay [18], 1.42%. The inhibition in [19] is 10.2%; in [20], -4.69%.
Consider `CN1CCC(n2cnc(-c3ccc(F)cc3)c2-c2ccnc(N)n2)CC1`, for which the inhibition in [1] amounted to 12%; in assay [2], 3.26%; in assay [3], 3.41%; in assay [4], 4.61%; in assay [5] it was 11%; in assay [6] it was 2.73%. The inhibition is 7.85% in [7]; 3.58% in assay [8]; 6.77% in [9]; -1.05% in assay [10]; 1.62% in assay [11]; -0.17% in assay [12]. Besides, the inhibition in assay [13] was 3.27%; in assay [14] it was 0.07%; in assay [15], -0.19%; in assay [16], 0.98%; in assay [17] it was 1.43%; in assay [18] it was -5.17%. The inhibition was 3.69% in assay [19] and -8.92% in assay [20].
`c1cc(-c2cnn3nc(N4CCOCC4)ccc23)nc(NC2CC2)n1`: the inhibition in assay [1] amounted to 20.9%; in assay [2], 4.84%; in assay [3], 9.33%; in assay [4], 4.94%; in assay [5], 13.9%; in assay [6], 7.25%. The inhibition in [7] is 10.3%; in assay [8], 8.19%; in [9] it was 8.11%; in [10], -0.92%; in assay [11], -4.91%; in assay [12] it was -0.13%. The inhibition in assay [13] worked out at 5.07%; in [14], 3.69%; in [15], 3.04%; in [16], 4.26%; in assay [17] it was 4.93%; in [18], 6.57%. The inhibition in assay [19] was 1.19%; in [20] it was 4.42%.
Consider `COc1ccc(-c2nn3ncccc3c2-c2ccnc(Nc3ccc4c(c3)OCCO4)n2)cc1`, for which the inhibition in assay [1] is 9.82%; in assay [2], 0.5%; in [3], 1.59%; in assay [4] it was 3.01%; in assay [5], 7.26%; in assay [6], -0.55%. Moreover, the inhibition is 1.99% in assay [7]; -0.94% in [8]; -0.28% in assay [9]; 0.86% in [10]; 0.26% in assay [11]; 3.86% in assay [12]. Besides, the inhibition is -2.26% in assay [13]; -0.29% in assay [14]; 0.11% in [15]; 1.09% in [16]; 1.51% in assay [17]; -2.13% in assay [18]. Moreover, the inhibition in assay [19] was -5%; in assay [20], 1.12%.
